Data published in PubChem BioAssay (Tox21).
Inconclusive results are not listed. Activity calls are given as the source filed them. Calls follow the shape of the dose curve; as a rule, active = well fitted activation curve with a large enough effect in the repeat runs; inconclusive = weak or mixed curves; inactive = no such curve, though single readings can be large or run the other way. Positions of bridges follow the written chain, without caps; N, C: chain ends. Non-standard residues stand in square brackets, D forms with d. Residues, ends and D or L forms follow the SMILES beside them. *: point of attachment. X2 = CC[C@H](C)CCCCC(=O)*; Dab = NCC[C@H](N)C(=O)O

molecular target: Nuclear receptor subfamily 1 group I member 2 (Homo sapiens) (UniProt O75469); assay: CYP3A4 induction through human pregnane X receptor (PXR) by small molecules, qHTS assay (AID 1346984); details: DPX-2 HepG2 PXR, CYP3A4-luciferin luminescence, 24 h; series mostly up to 46.1 µM; activation: at the top concentration; also: nearly all actives have a fitted effect of over 40% in size
Excerpt: National Center for Advancing Translational Sciences [NCATS]
NIH Chemical Genomics Center [NCGC]
U.S. Environmental Protection Agency [EPA]
National Institutes of Environmental Health Sciences [NIEHS]
National Toxicology Program [NTP]
The Pregnane X receptor (PXR), a ligand activated nuclear receptor plays a critical role in the regulation of genes involved in drug metabolism and transporters. Activation of PXR is responsible for unwanted adverse drug reactions. PXR binds xenobiotics and when compounds interact with PXR enhances the expression of CYP3A genes. Identifying the compounds with the potential for PXR activation and CYP3A4 induction can be of importance in improving the efficacy of drugs with less toxicity and avoiding drug-drug interactions.
DPX-2 (Puracyp, Inc.) cell lines, used for screening against human PXR activation has HepG2 cells co-transfected with a PXR response element and a luciferase construct containing CYP3A4 promoter. Increase in luciferase activity can be used to identify the compounds that cause the induction of CYP3A4.
DPX-2 cells were dispensed at 2,000 cells per well in 5uL of assay medium into white, solid-bottom 1536-well plates using a Multidrop Combi dispenser (Thermo Scientific). The assay plates were incubated at 37C for 5hr before transferring 23nL of test compounds dissolved in DMSO and positive control via Pintool station (Wako). The assay plates were incubated at 37C for 24hr. After 24hr compound treatment, 1uL of 3uM (final concentration) P450 substrate (P450-Glo CYP3A4 screening system with Luciferin-IPA, Promega) was added by a Flying Reagent Dispenser (FRD, Aurora Discovery). The assay plates were incubated for 3hr at 37C. Then 5ul One-Glo assay reagent (Promega) was added to each plate by an FRD and following 30 min incubation at room temperature, luciferase activity was quantified on a ViewLux plate reader (Perkin Elmer).
% is scaled to controls: 0 for no effect and ±100 for the full control effect; potency is read from the fitted curve at half-maximal effect.

| SMILES | activation | Potency |
| --- | --- | --- |
| CCCC1C(=O)N2C(N(C)C)=Nc3ccc(C)cc3N2C1=O (stereo not given) | -8.32% [at 20.6 µM] (inactive) |  |
| CC(C)(S)[C@@H](N)C(=O)O | 3.19% (inactive) |  |
| C=C1CC[C@H](O)CC1=C/C=C1\CCC[C@]2(C)[C@@H]([C@H](C)CC[C@@H](O)C(C)(C)O)CC[C@@H]12 | -5.92% (inactive) |  |
| [O]=[Bi][O]C(=O)[O][Bi]=[O] | 4.18% (inactive) |  |
| O=C1NCCN1c1ncc([N+](=O)[O-])s1 | 0.694% [at 20.6 µM] (inactive) |  |
| COc1c(O[C@@H]2O[C@H](CO)[C@@H](O)[C@H](O)[C@H]2O)cc2c(c1OC)-c1ccc(SC)c(=O)cc1[C@@H](NC(C)=O)CC2 | -4.82% [at 20.6 µM] (inactive) |  |
| CO[C@H]1C[C@H](O[C@@H]2/C(C)=C/C[C@@H]3C[C@@H](C[C@]4(CC[C@H](C)[C@@H](C5CCCCC5)O4)O3)OC(=O)[C@@H]3C=C(C)/C(=N/O)[C@H]4OC/C(=C\C=C\[C@@H]2C)[C@]43O)O[C@@H](C)[C@@H]1O | -10.6% (inactive) |  |
| CN(C)c1ccc(C(=C2C=CC(=[N+](C)C)C=C2)c2c(O)c(S(=O)(=O)[O-])cc3cc(S(=O)(=O)O)ccc23)cc1 | -12.6% (inactive) |  |
| CCC(Oc1ccccc1)C(=O)N[C@@H]1C(=O)N2[C@@H]1SC(C)(C)[C@@H]2C(=O)O (stereo not given in full) | 13.2% (inactive) |  |
| COC(=O)[C@@H](N)CS | -0.492% (inactive) |  |
| CN1CCC(CN2c3ccccc3Sc3ccccc32)C1 (stereo not given) |  | 0.891 µM (active) |
| CN1CCCC(CN2c3ccccc3Sc3ccccc32)C1 (stereo not given) |  | 25.1 µM (active) |
| CC1=C(/C=C/C(C)=C/C=C/C(C)=C/C=C/C=C(C)/C=C/C=C(C)/C=C/C2=C(C)C[C@@H](O)CC2(C)C)C(C)(C)C[C@H](O)C1 | 4.53% (inactive) |  |
| O=C(Cc1cccs1)N[C@@H]1C(=O)N2C(C(=O)[O-])=C(C[n+]3ccccc3)CS[C@H]12 | -0.666% (inactive) |  |
| CC[C@H](C)CCCCC(=O)N[C@@H](CCN)C(=O)N[C@H](C(=O)N[C@@H](CCN)C(=O)N[C@H]1CCNC(=O)[C@@H]([C@H](C)O)NC(=O)[C@H](CCN)NC(=O)[C@H](CCN)NC(=O)[C@H](CC(C)C)NC(=O)[C@@H](CC(C)C)NC(=O)[C@H](CCN)NC1=O)[C@@H](C)O (X2-[Dab]T[Dab][Dab][Dab][dL]L[Dab][Dab][dT]; lactam 4-C) | -3.23% [at 20.6 µM] (inactive) |  |
| C=C1CC[C@@H]2[C@](C)(CO)[C@H](O)CC[C@@]2(C)[C@@H]1C/C=C1/C(=O)OC[C@H]1O | -38% (inactive) |  |
| Cc1nc(NS(=O)(=O)c2ccc(N)cc2)nc(C)c1Br | -1.33% (inactive) |  |
| C[C@]12CC[C@@H]3c4ccc(OC(=O)c5ccccc5)cc4CC[C@H]3[C@@H]1CC[C@@H]2O | -19.6% (inactive) |  |
| CCCCCCCCCCCCCCCCCCCCCC(=O)Nc1ccn([C@@H]2O[C@H](CO)[C@@H](O)[C@@H]2O)c(=O)n1 | 7.09% (inactive) |  |
| CC(=O)Nc1ccc(OC(=O)c2ccccc2O)cc1 | -2.3% (inactive) |  |

| SMILES | activation | Potency |
| --- | --- | --- |
| Nc1ncnc2c1ncn2[C@@H]1O[C@H](COP(=O)(O)OP(=O)(O)OP(=O)(O)O)[C@@H](O)[C@H]1O | -17.4% (inactive) |  |
| CC(CN(C)C)CN1c2ccccc2Sc2ccc(C(F)(F)F)cc21 (stereo not given) |  | 12.6 µM (active) |
| CC(=O)Oc1cccc(C(=O)O)c1OC(C)=O | -2.95% (inactive) |  |
| CCC(Cc1c(I)cc(I)c(O)c1I)C(=O)O (stereo not given) | 13.3% (inactive) |  |
| CCCCCCCCCCCCCCCCCC[N+](C)(C)CCC[Si](OC)(OC)OC | 34.8% (inactive) |  |
| CCCCCCCCCCCCCCCCCC(=O)OCC(C)O (stereo not given) | -5.97% (inactive) |  |
| COC(F)(F)C(Cl)Cl | -11% (inactive) |  |
| O=C(c1cc2ccccc2o1)N1CCN(Cc2ccccc2)CC1 | -1.6% (inactive) |  |
| Clc1cc(Cl)c(OCC#CI)cc1Cl | -12.8% (inactive) |  |
| CC(CCc1ccc(O)cc1)NCC(O)c1ccc(O)cc1 (stereo not given) | -0.319% (inactive) |  |
| O=C(O)c1nc(=O)[nH]c(=O)[nH]1 | 9.54% (inactive) |  |
| O=C(O)CCC/C=C\C[C@@H]1[C@@H](/C=C/[C@@H](O)COc2cccc(Cl)c2)[C@H](O)C[C@@H]1O | -14.6% (inactive) |  |
| CC1(C)[C@@H]2CC[C@@]1(C)[C@H](OC(=O)CSC#N)C2 | 2.44% (inactive) |  |
| CC(=O)N(CC(C)C(=O)O)c1c(I)cc(I)c(N)c1I (stereo not given) | 20.4% [at 20.6 µM] (inactive) |  |
| CNC(=O)[C@H](Cc1c[nH]c2ccccc12)NC(=O)[C@@H](CC(=O)NO)CC(C)C | 6.8% (inactive) |  |
| CCN(CC)CCOc1ccc2nc(N(C)C)sc2c1 | 17.6% (inactive) |  |
| CC(C)CN(C[C@@H](O)[C@H](Cc1ccccc1)NC(=O)O[C@@H]1CCOC1)S(=O)(=O)c1ccc(N)cc1 | -26.6% (inactive) |  |
| CC(=O)O[C@]1(C(C)=O)CC[C@H]2[C@@H]3CCC4=CC(=O)CC[C@]4(C)[C@@]3(F)[C@@H](O)C[C@@]21C | -9% (inactive) |  |
| CC[C@@]1(O)C[C@H](O[C@H]2C[C@H](N(C)C)[C@H](O[C@H]3C[C@H](O)[C@H](O[C@H]4CCC(=O)[C@H](C)O4)[C@H](C)O3)[C@H](C)O2)c2c(cc3c(c2O)C(=O)c2c(O)cccc2C3=O)[C@H]1C(=O)OC | -22.8% (inactive) |  |
| CSc1nc2cc(Oc3cccc(Cl)c3Cl)c(Cl)cc2[nH]1 | 16.6% (inactive) |  |
